Inconclusive results are not listed. A number with no mark means an inactive call. Calls follow the shape of the dose curve; as a rule, active = well fitted inhibition curve with a large enough effect; inconclusive = small, poorly fitted or top-dose-only effect; inactive = no such curve, though single readings can be large or run the other way.
% is scaled to controls: 0 for no effect and ±100 for the full control effect.

A short description of this assay: Primary qHTS for small molecule stabilizers of the endoplasmic reticulum resident proteome: Secreted ER Calcium Modulated Protein (SERCaMP) assay (AID 1508630). As to conditions: SH-SY5Y GLuc-SERCaMP (Gaussia luciferase released on ER calcium loss) secretion, thapsigargin, luminescence; series mostly up to 38.4 µM; activity change, negative = inhibition: at the top concentration. In a few lines: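 GLuc-SERCaMP-expressing SH-SY5Y cells, pretreated 16 h with compound, are challenged with thapsigargin to empty ER calcium stores; after 4 h, coelenterazine is added directly to the medium and luminescence is imaged.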
`COc1ccc2[nH]c3c(c2c1)CCNC3C` (stereo not given): the “activity change, negative = inhibition” value is -13.5%.

For `COc1ccc(CCN)cc1`, the “activity change, negative = inhibition” value was 15.4%.

Consider `C[N+]1([O-])CCC[C@@H]1c1cccnc1` (stereo not given in full), for which the “activity change, negative = inhibition” value is 80.1%.

`Cn1cccc1-c1cccnc1`: the “activity change, negative = inhibition” value was -27.1%.

Take `C[C@H]1CC[C@@H]2N(C1)C[C@H]1[C@@H]3C[C@H]4[C@@H](CC(=O)[C@H]5C[C@@H](O)CC[C@@]54C)[C@@H]3CC[C@H]1[C@]2(C)O`: the “activity change, negative = inhibition” value was 5.15%.

Regarding `CC1=C(O)C(=O)[C@@H]2O[C@@H]2C1=O`, the “activity change, negative = inhibition” value was -29.6%.

Regarding `CN1CCCCC1c1cccnc1` (stereo not given), the “activity change, negative = inhibition” value was -6.28%.

For `c1cncc(C2CCCN2)c1` (stereo not given), the “activity change, negative = inhibition” value is -14.7%.

On to `CCN1C[C@]2(COC(=O)c3ccccc3N3C(=O)CC(C)C3=O)CC[C@H](OC)[C@@]34C5C[C@@H]6[C@@H](OC)C[C@@](O)(C5[C@H]6OC)[C@](O)([C@@H](OC)C23)[C@@H]14` (stereo not given in full), for which the “activity change, negative = inhibition” value was 34.4%.

For the molecule `CN(CCCC(=O)c1cccnc1)N=O`, the “activity change, negative = inhibition” value is -9.27%.

For the origin of these results see PubChem BioAssay (NCATS).
